High-throughput results (PubChem)
A selection: hits, their analogues and other compounds. The true share with any hit is near 15%.
Pf growth 96h: Primary qHTS for delayed death inhibitors of the malarial parasite plastid, 96 hour incubation | P. falciparum luciferase reporter growth, 96 h | Potency, µM (series often up to 28.7 µM), actives largely listed as inhibitors | actives 6.9% (n = 320,000) | AID 504834, 2011
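Readout is luminescence from an integrated firefly luciferase in P. falciparum. Red cells, 2% hematocrit and 0.05% parasitemia final, were cultured with compound through two parasite generations (96 hours) at 37 C, 5% CO2.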
Sm TGR block: qHTS Assay for the Inhibitors of Schistosoma Mansoni Peroxiredoxins | Schistosoma mansoni thioredoxin glutathione reductase (TGR), Q962Y6 | purified TGR, DTNB reduction, TNB absorbance 405 nm | Potency, µM (series often up to 114 µM), usual class: inhibitors | actives 3% (n = 360,000); also: nearly all actives have a fitted effect of over 60% in size
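First, TGR (20 nM dispensed) and NADPH were mixed with compound. Second, a 15 min room-temperature incubation followed. Third, further NADPH and then DTNB were added to start the reaction. Finally, TNB absorbance was monitored kinetically.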
HCV inh: qHTS Assay for Inhibitors of Hepatitis C Virus (HCV); Huh7.5.1 HCVcc-Cre infection, luciferase reporter, 44 h; Potency, µM (highest dose often 41.8 µM), usual class: inhibitors; AID 651820, 2012; actives 3.4% (n = 340,000)
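1,000 cells/well; 4 h culture; + compound; + HCVcc-Cre (~0.5 moi); 44 h; luciferase substrate, RT 15 min; read 15 sec.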
SARS PLpro yeast-1: qHTS of Yeast-based Assay for SARS-CoV PLP | Potency, µM (doses to about 32.9 µM), usual class: activators | S. cerevisiae expressing SARS-CoV PLpro, growth rescue | actives 0.19% (n = 330,000) | AID 485353, 2010; calls by dose curve; also: nearly all actives have a fitted effect of over 55% in size
HCMV antiviral: qHTS Assay for inhibitors of the human cytomegalovirus (HCMV) | HFF cells, HCMV-luciferase reporter, 72 h; hits give low values | activity change, negative = inhibition, % at 57.5 µM | actives 4.5% (n = 410,000); in the data active = activity change below about -60%; inconclusive = no clear call, values can overlap the other calls; inactive = above about -39%
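Steps: HFFs plated, 16 h 37C; compounds added; HCMV-luciferase added to MOI 1 PFU/cell; 72 h 37C; OneGlo reagent, 5 min room temperature; luminescence read, normalized to controls.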
Pf growth 48h: Primary qHTS for delayed death inhibitors of the malarial parasite plastid, 48 hour incubation; P. falciparum luciferase growth in erythrocytes, 48 h; AID 504832, 2011; Potency, µM (highest dose often 28.7 µM), actives largely listed as inhibitors; actives 5.9% (n = 310,000)
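Luciferase-expressing P. falciparum in infected erythrocytes (2% hematocrit, 0.1% parasitemia final) in RPMI 1640/0.5% Albumax were exposed to compound for 48 hours at 37 C, 5% CO2; growth read as luminescence.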
SARS PLpro yeast-2: qHTS of Yeast-based Assay for SARS-CoV PLP: Hit Validation; shares compounds with SARS PLpro yeast-1; yeast expressing SARS-CoV PLpro, growth phenotype rescue; calls only; actives 19% (n = 1,000); AID 652038, 2013; call rule not given here
A number is an active result; [ ] = another dose, or the depositor's remark. Unless noted, calls follow the shape of the dose curve; as a rule, active = well fitted curve in the direction sought with a large enough effect; inconclusive = small, poorly fitted or top-dose-only effect, or another doubt; inactive = no such curve, though single readings can be large; an effect the other way counts as inactive or inconclusive.

`O=C(Nc1ccc(O)cc1)c1ccc2c(c1)C(=O)N(N1C(=O)c3ccccc3C1=O)C2=O` gave Pf growth 96h inconclusive, Sm TGR block inactive, HCV inh inactive, SARS PLpro yeast-1 inactive, HCMV antiviral inactive and Pf growth 48h inactive.
`Cn1cc(/C=N/n2cnc3scc(-c4ccccc4)c3c2=O)c2ccccc21` gave Pf growth 96h 3.3µM, Sm TGR block inactive, HCV inh 6.3µM, SARS PLpro yeast-1 inconclusive, HCMV antiviral inactive, Pf growth 48h inactive and SARS PLpro yeast-2 active.
For CC1Cc2ccccc2N1c1nc(C2CC2)nc2c1nnn2Cc1ccccc1 (configuration not stated) the results were Pf growth 96h inactive, Sm TGR block inactive, HCV inh inactive, SARS PLpro yeast-1 inconclusive, HCMV antiviral inactive, Pf growth 48h inactive and SARS PLpro yeast-2 active.
COc1ccc(/C(N)=N/OC(=O)c2cccc([N+](=O)[O-])c2C)cc1OC was read as Pf growth 96h 13µM, Sm TGR block inactive, HCV inh inconclusive, SARS PLpro yeast-1 inconclusive and SARS PLpro yeast-2 inactive.
O=C(O)c1ccc(-c2noc(-c3cccc(F)c3)n2)cc1 was read as HCMV antiviral inactive.
O=C(N/N=C/c1ccc(OC(F)F)cc1OC(F)F)c1ccc(Br)cc1 was read as Pf growth 96h inconclusive, Sm TGR block inactive, HCV inh inconclusive, HCMV antiviral inactive, Pf growth 48h inactive and SARS PLpro yeast-2 inactive.
Screening O=C(c1cccc(F)c1)N1CCCC(C(=O)N2CCCCC2)C1 (configuration not stated) returned Pf growth 96h inconclusive, Sm TGR block inactive, HCV inh inactive, SARS PLpro yeast-1 inactive, HCMV antiviral inactive and Pf growth 48h inactive.
Cc1cccc(NC(=S)NC2CCCC2)c1 was read as Pf growth 96h inactive, Sm TGR block inactive, HCV inh inactive, SARS PLpro yeast-1 inconclusive, HCMV antiviral inactive, Pf growth 48h inactive and SARS PLpro yeast-2 active.
Screening Cc1ccc(CN2CC(C(=O)Nc3cc(C)ccn3)CC2=O)cc1 (configuration not stated) returned Pf growth 96h inactive, Sm TGR block inactive, HCV inh inactive[8.37 µM], SARS PLpro yeast-1 inactive, HCMV antiviral inactive and Pf growth 48h inactive.
Screening Cc1ccsc1C(=O)NNC(=O)c1ccncc1 returned Pf growth 96h inactive, Sm TGR block inactive, HCV inh inconclusive, SARS PLpro yeast-1 inactive, HCMV antiviral inactive and Pf growth 48h inactive.
Screening COc1c(F)c(F)c(C(=O)Nc2c(C)cc(Br)cc2C)c(F)c1F returned Pf growth 96h inactive, Sm TGR block inactive, HCV inh inactive, SARS PLpro yeast-1 inactive, HCMV antiviral inactive and Pf growth 48h inconclusive.
Cc1ccc(C(C)C)c(OCc2ccc(C(=O)N/N=C/c3cccc(O)c3O)cc2)c1 was read as Pf growth 96h 2.6µM, Sm TGR block inactive, HCV inh 22µM, SARS PLpro yeast-1 2.8µM, Pf growth 48h 1.7µM and SARS PLpro yeast-2 inconclusive.
For O=C(O)c1ccc(N=NN2CCCCCC2)cc1 the results were Pf growth 96h inactive, Sm TGR block inactive, HCV inh inactive, SARS PLpro yeast-1 13µM, HCMV antiviral inactive, Pf growth 48h inactive and SARS PLpro yeast-2 inactive.
`Cc1ccccc1-n1c(SCC(N)=O)nc2sc(-c3ccccc3)cc2c1=O` gave Sm TGR block inactive, HCV inh inactive, SARS PLpro yeast-1 inactive, HCMV antiviral inactive and Pf growth 48h inactive.
Screening CN(CC(=O)Nn1cnnc1)S(=O)(=O)c1ccc(Br)cc1 returned Pf growth 96h inactive, Sm TGR block inactive, HCV inh inactive, SARS PLpro yeast-1 3.5µM, HCMV antiviral inactive, Pf growth 48h inactive and SARS PLpro yeast-2 inactive.
Cc1nn2c(N)c(-c3ccccc3)cnc2c1-c1ccccc1 was read as Pf growth 96h inactive, Sm TGR block inactive, HCV inh inactive, SARS PLpro yeast-1 inactive, HCMV antiviral inactive and Pf growth 48h inactive.
Screening O=C1c2ccccc2NC(c2cn[nH]c2-c2ccccc2)N1O (configuration not stated) returned Pf growth 96h inactive, Sm TGR block inactive, HCV inh inactive, SARS PLpro yeast-1 inconclusive, HCMV antiviral inactive, Pf growth 48h inactive and SARS PLpro yeast-2 inactive.
COc1cccc(NC(=O)Cn2cnc3c(oc4nc5c(cc43)CCCC5)c2=O)c1 was read as Pf growth 96h inconclusive, Sm TGR block inactive, HCV inh inactive, SARS PLpro yeast-1 inconclusive, HCMV antiviral inactive, Pf growth 48h inactive and SARS PLpro yeast-2 inconclusive.
N#Cc1c(N2CCN(C(=O)c3ccccc3Cl)CC2)nc(-c2ccccc2)c2c1CCCC2 was read as Pf growth 96h inconclusive, Sm TGR block inactive, HCV inh inconclusive, SARS PLpro yeast-1 3.5µM, HCMV antiviral inactive, Pf growth 48h inconclusive and SARS PLpro yeast-2 inactive.
Screening Oc1c(C(Nc2cccc(C(F)(F)F)c2)c2ccncc2)ccc2cccnc12 (configuration not stated) returned Pf growth 96h inconclusive, Sm TGR block 35µM, HCV inh 6.3µM, SARS PLpro yeast-1 inconclusive, HCMV antiviral -99, Pf growth 48h 1.9µM and SARS PLpro yeast-2 inactive.
Screening CC(=O)C(Sc1nn(C)c(=S)s1)C(=O)Nc1ccccc1 (configuration not stated) returned Pf growth 96h inconclusive, Sm TGR block 25µM, HCV inh inactive, SARS PLpro yeast-1 inconclusive, HCMV antiviral inactive, Pf growth 48h inactive and SARS PLpro yeast-2 inactive.
Screening CC(C)(C)OC(=O)NCc1ccc(CNC(=O)c2nc[nH]c2C(=O)N2CCN(C(=O)OC(C)(C)C)CC2)cc1 returned Pf growth 96h inconclusive, Sm TGR block inactive, HCV inh inconclusive, SARS PLpro yeast-1 inactive, HCMV antiviral inactive and Pf growth 48h inconclusive.
For Cc1ccc(NC(=O)C(=O)NCC(c2cccnc2)N2CCOCC2)cc1C (configuration not stated) the results were Sm TGR block inactive and HCMV antiviral inactive.
`COc1ccccc1CNC(=O)CCn1c(=O)c2ccccc2n(CC(=O)Nc2ccc(C)cc2C)c1=O` gave Sm TGR block inactive and HCMV antiviral inactive.
Screening COc1ccc(-c2nccc3[nH]nc(-c4ccccc4)c23)cc1 returned HCMV antiviral inactive.
COc1cc([N+](=O)[O-])cc(/C=N/NC(=O)c2ccc(C)nc2)c1O was read as Pf growth 96h inconclusive, Sm TGR block inactive, HCV inh inconclusive, SARS PLpro yeast-1 8.9µM, HCMV antiviral inactive, Pf growth 48h inactive and SARS PLpro yeast-2 inconclusive.
